We go through 27 molecules from the supplement of paper PMC13380429.

The subject of experiment [1] is Vero E6 infected with SARS-CoV-2. The experiment in a line: morphology score (similarity to uninfected cells); higher = more like uninfected cells. As to conditions: 24 h.
For experiment [2] the test system is unchanged. The experiment in a line: SARS-CoV-2 infection rate relative to infected DMSO; higher = more infection, active = 60 or less. As to conditions: 24 h.

`C[C@H](c1ccc(F)cc1CCCC(=O)O)N(c1cc(F)ccc1F)S(=O)(=O)c1ccc(Cl)cc1` (10 µM) returned a morphology score in experiment [1] of 0.0279. Moreover, in experiment [2], the SARS-CoV-2 infection rate was 112% (inactive).

In experiment [1], `CC(=O)N1N=C(c2ccc(N)cc2)c2cc3c(cc2C[C@H]1C)OCO3` [talampanel] (10 µM) yielded a morphology score of -0.0668. In experiment [2], the SARS-CoV-2 infection rate was 104% (inactive).

Consider `CCCCOc1ccc(C(=O)CCN2CCCCC2)cc1` [dyclonine] (10 µM), for which the morphology score in experiment [1] worked out at 0.347. Moreover, in experiment [2], the SARS-CoV-2 infection rate is 91.5% (inactive).

Regarding `COc1ccc(CCN)cc1OC` [homoveratrylamine] (10 µM), the morphology score in experiment [1] was -0.0152. Moreover, in experiment [2], the SARS-CoV-2 infection rate is 118% (inactive).

Turning to `COCC[n+]1c2c(n(Cc3cnccn3)c1C)C(=O)c1ccccc1C2=O` (0.833333 µM), the morphology score in experiment [1] worked out at 0.0783. The SARS-CoV-2 infection rate in experiment [2] was 108% (inactive).

The molecule `NC(=O)c1ccc[n+]([C@@H]2O[C@H](COP(=O)([O-])OP(=O)(O)OC[C@H]3O[C@@H](n4cnc5c(N)ncnc54)[C@H](O)[C@@H]3O)[C@@H](O)[C@H]2O)c1` [nadide] (10 µM) had a morphology score in experiment [1] of -0.0496. The SARS-CoV-2 infection rate in experiment [2] is 94% (inactive).

On to `Cc1c(I)c(=O)n(-c2ccccc2)n1C` [iodoantipyrine] (10 µM), for which, in experiment [1], the morphology score was 0.0311. In addition, in experiment [2], the SARS-CoV-2 infection rate was 118% (inactive).

Molecule `C[C@@H](Nc1cc(F)cc(F)c1)c1cc(C(=O)N(C)C)cc2c(=O)cc(N3CCOCC3)oc12` (10 µM) registered a morphology score in experiment [1] of -0.225. Also, in experiment [2], the SARS-CoV-2 infection rate is 122% (inactive).

On to `O=C1c2cccc3c2[C@H](CCC3)CN1[C@@H]1CN2CCC1CC2` [palonosetron] (10 µM), for which the morphology score in experiment [1] came to 0.324. For the same molecule, the SARS-CoV-2 infection rate in experiment [2] is 91.5% (inactive).

`Cc1noc(-c2ccc(-c3ccc(CC(=O)O)cc3)cc2)c1NC(=O)O[C@H](C)c1ccccc1` (0.833333 µM) yielded a morphology score in experiment [1] of 0.148. In addition, the SARS-CoV-2 infection rate in experiment [2] was 112% (inactive).

In experiment [1], `CC[C@@]1(O)C(=O)OCc2c1cc1n(c2=O)Cc2cc3ccccc3nc2-1` [camptothecin] (0.833333 µM) had a morphology score of -0.218. The SARS-CoV-2 infection rate in experiment [2] is 114% (inactive).

For the molecule `CC1(C)OC[C@H](NC(=O)Nc2ccc(Br)cc2Br)[C@H](c2ccccc2)O1` (10 µM), in experiment [1], the morphology score was -0.142. For the same molecule, in experiment [2], the SARS-CoV-2 infection rate was 112% (inactive).

For `CCN1C[C@]2(OC(=O)c3ccccc3NC(C)=O)CC[C@H](OC)[C@@]34[C@@H]2C[C@@H]([C@@H]13)[C@@]1(O)C[C@H](OC)[C@H]2C[C@@H]4[C@]1(O)[C@H]2OC` [lappaconite] (10 µM), in experiment [1], the morphology score stood at 0.0794. The SARS-CoV-2 infection rate in experiment [2] is 118% (inactive).

Molecule `NCCS` [cysteamine] (10 µM) came in with a morphology score in experiment [1] of -0.0321. Moreover, the SARS-CoV-2 infection rate in experiment [2] was 112% (inactive).

For the molecule `CS(=O)(=O)CCNCc1nc(-c2ccc3ncnc(Nc4ccc(OCc5cccc(F)c5)c(Cl)c4)c3c2)cs1` (10 µM), the morphology score in experiment [1] was -0.294. Also, the SARS-CoV-2 infection rate in experiment [2] was 116% (inactive).

As to `FC(F)OC(F)(F)C(F)Cl` (centres undefined) [enflurane] (10 µM), the morphology score in experiment [1] stood at 0.188. For the same molecule, the SARS-CoV-2 infection rate in experiment [2] was 98.5% (inactive).

`O=C(O)CCc1ccc(NCc2cccc(Oc3ccccc3)c2)cc1` (10 µM) returned a morphology score in experiment [1] of -0.132. In addition, the SARS-CoV-2 infection rate in experiment [2] was 116% (inactive).

Take `COc1ccncc1C(=O)NC(=O)Nc1ccc(-c2ccccc2)c(C(F)(F)F)c1` [S1P1-agonist-III] (10 µM): the morphology score in experiment [1] was -0.0188. Also, the SARS-CoV-2 infection rate in experiment [2] is 100% (inactive).

Regarding `O=C(O)P(=O)(O)O` [foscarnet] (10 µM), in experiment [1], the morphology score is 0.202. Also, in experiment [2], the SARS-CoV-2 infection rate is 98% (inactive).

As for `O.O.O.O.O=C([O-])CC(O)(CC(=O)[O-])C(=O)[O-].[Li+].[Li+].[Li+]` [lithium-citrate] (10 µM), the morphology score in experiment [1] is 0.239. Also, in experiment [2], the SARS-CoV-2 infection rate was 89% (inactive).

Molecule `CCCCNc1nc(N)c2[nH]c(=O)n(Cc3ccc(OCCN(C)C)nc3)c2n1` (10 µM) displayed a morphology score in experiment [1] of 0.0113. Further, in experiment [2], the SARS-CoV-2 infection rate is 103% (inactive).

The molecule `CN[C@@H](C)C(=O)N[C@H](C(=O)N1CCC[C@H]1C(=O)N[C@H]1c2ccccc2C[C@H]1OCC#CC#CCO[C@@H]1Cc2ccccc2[C@@H]1NC(=O)[C@@H]1CCCN1C(=O)[C@@H](NC(=O)[C@H](C)NC)C1CCCCC1)C1CCCCC1` (10 µM) yielded a morphology score in experiment [1] of -0.161. The SARS-CoV-2 infection rate in experiment [2] was 112% (inactive).

For the molecule `CC1(C)NC(=O)N(c2ccc([N+](=O)[O-])c(C(F)(F)F)c2)C1=O` [nilutamide] (10 µM), the morphology score in experiment [1] is 0.15. Besides, the SARS-CoV-2 infection rate in experiment [2] was 108% (inactive).

`CO[C@@H]1COCC[C@@H]1N[C@@H]1CC[C@@](C(=O)N2CCc3ncc(C(F)(F)F)cc3C2)(C(C)C)C1` (10 µM) registered a morphology score in experiment [1] of -0.21. Also, in experiment [2], the SARS-CoV-2 infection rate is 113% (inactive).

For `O=C(O)c1ccccc1C(=O)Nc1ccc(-c2ccccc2)cc1` [kartogenin] (10 µM), the morphology score in experiment [1] worked out at 0.214. In addition, the SARS-CoV-2 infection rate in experiment [2] was 97.5% (inactive).

For the molecule `Nc1nc2c(ncn2COCCO)c(=O)[nH]1` [acyclovir] (10 µM), the morphology score in experiment [1] turned out to be 0.109. In addition, the SARS-CoV-2 infection rate in experiment [2] was 104% (inactive).

For the molecule `CC(C)=CCC/C(C)=C/CC/C(C)=C/CSc1ccccc1C(N)=O` [farnesyl-thiosalicylic-acid-amide] (10 µM), the morphology score in experiment [1] came out at 0.012. Further, the SARS-CoV-2 infection rate in experiment [2] was 110% (inactive).
